The list is not random: actives were taken first. Their share in the collection is about 12%.
Sfp inh: Sfp phosphopantetheinyl transferase inhibition; Biochemical Sfp PPTase activity, qHTS; actives 3.5% (n = 310,000); Q9F4F7; AID 1490; Potency, µM, usual class: inhibitors;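 note: the enzyme is Sfp with the accession as filed and its product quenches rhodamine fluorescence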
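Compounds were incubated with enzyme (final 15 nM) for 15 min at room temperature before substrate addition started the reaction. Fluorescence at 525 nm excitation, 598 nm emission was recorded immediately and after 30 minutes.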
G9a block: blocks human histone lysine methyltransferase G9a; G9a H3K9 monomethylation, AlphaScreen, 2 h; actives 8.8% (n = 350,000); Q96KQ7; Potency, µM (doses to about 102 µM), usual class: inhibitors; note: nearly all actives have a fitted effect of over 75% in size
Target sequence (Q96KQ7 913-1193 limits assumed): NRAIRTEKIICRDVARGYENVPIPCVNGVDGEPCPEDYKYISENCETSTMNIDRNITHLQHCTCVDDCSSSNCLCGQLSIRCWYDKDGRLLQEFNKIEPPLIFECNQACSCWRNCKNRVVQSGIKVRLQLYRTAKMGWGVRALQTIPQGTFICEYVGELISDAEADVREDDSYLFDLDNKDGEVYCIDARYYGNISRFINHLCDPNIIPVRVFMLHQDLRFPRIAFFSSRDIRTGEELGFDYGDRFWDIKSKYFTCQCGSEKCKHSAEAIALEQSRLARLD
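Using a bead-based AlphaScreen, monomethylated H3K9 product from 2 h room-temperature reactions (G9a 20 nM, peptide 500 nM, SAM 20 uM) was detected with 0.5 ug/mL rabbit anti-H3K9me1 antibody.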
HP1b chromo inh: HP1-beta chromodomain-methylated histone interaction inhibition | Potency, µM (top dose mostly 114 µM), usual class: inhibitors | AlphaScreen HP1-beta / biotin-H3K9me3 peptide binding | AID 540317 | actives 0.56% (n = 390,000); note: nearly all actives have a fitted effect of over 70% in size
Target sequence (P83916 whole entry, looked up): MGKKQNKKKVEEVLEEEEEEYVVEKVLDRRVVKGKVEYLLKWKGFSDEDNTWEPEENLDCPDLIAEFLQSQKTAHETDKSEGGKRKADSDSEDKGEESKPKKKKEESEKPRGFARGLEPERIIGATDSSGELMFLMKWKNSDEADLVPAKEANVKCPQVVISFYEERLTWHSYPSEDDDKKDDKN
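AlphaScreen: HP1-beta (50 nM) preformed 30 min with biotin-H3(1-18)K9me3 peptide (50 nM) in PBS pH 7.4, 0.01% Tween-20. Compound added for 30 min at RT, then streptavidin donor/nickel chelate acceptor beads (10 ug/mL) for 30 min.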
L3MBTL1 block: inhibitors of human L3MBTL1. actives 0.66% (n = 230,000). Potency, µM (doses to about 57.1 µM), usual class: inhibitors. Q9Y468. AID 485360. AlphaScreen L3MBTL1–H3K9me1 peptide binding; note: nearly all actives have a fitted effect of over 60% in size
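Displacement of a biotinylated histone H3(1-15) peptide monomethylated at Lys9 (75 nM) from L3MBTL1 (50 nM) was measured by AlphaScreen after a 30 min room-temperature compound incubation; cefsulodin titration served as intraplate control.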
JMJD2A Tudor inh: JMJD2A Tudor domain (human) inhibition; AID 504339; actives 4.4% (n = 390,000); AlphaScreen JMJD2A-Tudor / H3K4me3 peptide binding; Potency, µM (series often up to 114 µM), most hits filed as inhibitors; note: nearly all actives have a fitted effect of over 50% in size
BAZ2B inh: blocks human BAZ2B | Q9UIF8 | AlphaScreen BAZ2B-H3K14Ac peptide displacement | Potency, µM (series often up to 114 µM), usual class: inhibitors | actives 4.4% (n = 360,000) | AID 504333; note: nearly all actives have a fitted effect of over 60% in size
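AlphaScreen luminescence quantifies BAZ2B engagement of H3K14Ac peptide; the protein and biotinylated peptide are both at 50 nM final, buffer PBS pH 7.4 with 0.01% Tween-20, all steps at room temperature.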
A number is an active result; n = inactive; u = inconclusive; x = not tested or not shown; ! = not confirmed by another sample; [ ] = another dose, or the depositor's remark. Calls come from the whole dose curve; as a rule, active = well fitted curve in the direction sought with a large enough effect; inconclusive = small, poorly fitted or top-dose-only effect, or another doubt; inactive = no such curve, though single readings can be large; an effect the other way counts as inactive or inconclusive.

SMILES	Sfp inh	G9a block	HP1b chromo inh	L3MBTL1 block	JMJD2A Tudor inh	BAZ2B inh
O=C1NC(=S)NC(=O)C1=Cc1cccc2cc3ccccc3cc12	25µM	16µM	n	n	n	32µM
CCCCCCCCCCCCCCCC[N+](C)(C)C	45µM!	8.9µM!	n	n	n	n
Cc1ccc(C)c(S(=O)(=O)c2nnn3c2nc(N2CCN(C)CC2)c2sccc23)c1	x	n	n	x	n	u
Cc1ccccc1-n1c(/C=C/c2ccccn2)nc2ccccc2c1=O	n	n	n	x	n	n
CCn1c(O)c(C=Nc2ccc(S(N)(=O)=O)cc2)c(=O)n(CC)c1=S	u	u	n	n	n	n
CCC(=NCCN1CCOCC1)c1c(O)n(-c2ccccc2C)c(=O)[nH]c1=O	n	28µM	n	n	n	n
CN1CC(C(=O)c2ccc([N+](=O)[O-])cc2)C(c2ccc(Cl)cc2)C1 (stereo not drawn)	n	n[2.33 µM]	u	x	44.7µM	u
CCN1CCN(CC(c2ccccc2)c2ccccc2)CC1	n	u	u	n	0.794µM	10µM
Cn1cccc1/C=C1/C(=O)NC(=O)N(Cc2ccc(F)cc2)C1=O	n	40µM	n	x	n	45µM
O=C1C(=O)N(c2nccs2)C(c2ccccc2)/C1=C(\O)c1ccc2c(c1)OCCO2 (stereo not drawn)	n	n[0.0925 µM]	x	x	x	u
CCN1CCc2ccccc2C1	n	u	n	n	n[11.4 µM]	n
Clc1ccccc1CN1CCNCC1	n	x	n	n	n	n
CCCCCSc1cc(OC)c(CCN)cc1OC	u	n	n	n	u	u
Cc1ccc(/C=C2/C(=O)NC(=O)N(C)C2=O)cc1	u	n	n	n	n	n
CCCC[C@@H](C)[C@@H](OC(=O)C[C@@H](CC(=O)O)C(=O)O)[C@H](C[C@@H](C)C[C@H](O)CCCC[C@@H](O)C[C@H](O)[C@H](C)N)OC(=O)C[C@H](CC(=O)O)C(=O)O	n	n	x	x	x	x
NCCCCN=C(N)N	n	n[12.7 µM]	x	x	x	x
c1ccc(N=Nc2ccccc2)cc1	n	n[2.33 µM]	x	x	x	x
COc1ccc(OC)c(CNCCc2ccc(OC)c(OC)c2)c1	n	x	n	n	18µM	u
Cc1ccc2c(c1)=NC(=O)/C(=C/c1c(O)[nH]c(=O)[nH]c1=O)C=2	35µM	u	n	x	n	n
CCCCn1c(-c2nn(C)cc2Cl)n[nH]c1=S	n	12.6µM	n	n	7.94µM	n
CCC(=NCCCN1CCOCC1)c1c(O)n(Cc2ccccc2)c(=O)[nH]c1=O	n	13µM	n	n	n	n
O=c1c2ccccc2nc(CN2CCCCCC2)n1-c1ccc(F)cc1	n	28µM	n	n	n	n
COC(=O)c1c(C)n(Cc2ccc3c(c2)OCO3)c2ccc(O)cc12	n	35µM	n	n	u	u
CC(C)(C)OC(=O)N1CC[C@H]1COc1cnc[c]([Sn]([CH3])([CH3])[CH3])c1	n	n[12.7 µM]	x	x	x	x
COc1cc2c(cc1OC)C(C)N(C(=O)c1nccnc1C(=O)O)CC2 (stereo not drawn)	n	u	n	n	50µM	u
SMILES	Sfp inh	G9a block	HP1b chromo inh	L3MBTL1 block	JMJD2A Tudor inh	BAZ2B inh
C[C@]12C=CC(=O)C=C1CC[C@@H]1[C@@H]2CC[C@@]2(C)[C@H]1CC[C@]2(C)O	n	n	x	x	x	x
CCN1CCN(c2ccc(N)cc2)CC1	n	40µM	n	x	n	n
O=C(O)c1cn(Cc2ccccc2)nc1-c1ccccc1	n	n	n	n	n	n
COC(=O)CSc1n[nH]c(=S)s1	u	7.94µM	28.2µM	n	u	n
Cc1nc2ccccc2c(=O)n1-c1cc([N+](=O)[O-])cc([N+](=O)[O-])c1	n	n	n	n	n	n
COc1ccc(-n2c(O)c(/C=C3\C=Nc4ccc(Br)cc43)c(=O)[nH]c2=O)c(OC)c1	n	32µM	n	x	u	u
c1cncc([C@H]2CCCCN2)c1	n	x	x	x	x	x
O=C(C1CC(c2ccccc2O)=NO1)N1CCC2(CC1)OCCO2 (stereo not drawn)	n	50µM	n	x	14µM	n
CCN1CCN(c2ccc(NC(C)=O)cc2Cl)CC1	n	n	n	n	n	n
[S]=[Sb][S][Sb]=[S]	n	n[12.7 µM]	x	x	x	x
CCc1nn2c(=O)c(C)c(N3CCNCC3)nc2s1	x	x	x	x	n	x
Cc1ccc2c(c1)[C@@H]1CN(C)CC[C@H]1N2	n	n[12.7 µM]	x	x	x	x
CC(=O)OCC1=C(C(=O)[O-])N2C(=O)[C@@H](NC(=O)CCC[C@@H](N)C(=O)[O-])[C@H]2SC1.[Zn+2]	x	n[12.7 µM]	x	x	x	x
CCCC(=O)c1cc(CP(=O)(OCC)OCC)oc1C	u	7.9µM	n	n	n	n
Cn1cc([N+](=O)[O-])c(C(=O)Nc2ccc3c(C(F)(F)F)cc(=O)oc3c2)n1	n	n	n	x	n	n
O=C1NC(=O)N(Cc2ccccc2)C(=O)/C1=C\N1CCCc2ccccc21	u	u	n	u	n	n
C#C[C@]1(O)CC[C@H]2[C@@H]3CCC4=Cc5nc6nc7ccccc7n6cc5C[C@]4(C)[C@H]3CC[C@@]21C	x	25µM	n	n	n	n
CN1C(=O)[C@]23CC4=CC=C[C@H](O)[C@H]4N2C(=O)[C@@]1(CO)SS3	2.5µM	x	x	x	x	x
NNc1n[nH]c(=S)n1N	2.82µM	25.1µM	n	x	n	u
O=[N+]([O-])c1ccc(N2CCCCC2)c2ncccc12	n	u	u	n	u	u
COc1ccc(CCNCc2ccccc2F)cc1OC	n	n	n	n	n	n
COC(=O)c1ccc(COC(=O)c2nn(C)c(=O)c3ccccc23)cc1	n	n	n	n[11.4 µM]	n	n
CCn1c(O)c(/C=N/NC(=O)c2ccncc2)c(=O)n(CC)c1=S	79.4µM	n	n	n	n	n
Cc1ccc2c(c1)C1C[N+](C)(CC(=O)c3ccc(Cl)cc3Cl)CCC1N2C(=O)c1ccc(F)cc1 (stereo not drawn)	x	x	u	n	16µM	x
COC(=O)N(c1ccccc1)P1(=S)OCCO1	5.6µM	n	n	n	u	n
SMILES	Sfp inh	G9a block	HP1b chromo inh	L3MBTL1 block	JMJD2A Tudor inh	BAZ2B inh
CC1CCCN(CC(=O)N2CCCc3ccccc32)C1 (stereo not drawn)	n	n	n	n[11.4 µM]	n	n
Cc1cccc(NC(=O)N[C@@H]2N=C(c3ccccc3)c3ccccc3N(CC(=O)c3ccccc3C)C2=O)c1	n	x	x	x	x	x
CN1Cc2c(ccc3c2OCO3)[C@@H]2[C@@H](O)Cc3cc4c(cc3[C@@H]21)OCO4	n	n[21.5 µM]	x	x	x	x
Cc1ccc2c(c1)C1CN(C)CCC1N2C(=O)Nc1ccc(Cl)cc1 (stereo not drawn)	n	n	n	n	n	n
O=c1[nH]c(=O)n(-c2ccccc2F)c(O)c1/C=C1\C=Nc2ccccc21	35µM	u	n	x	n	u
C#CCNc1ccncc1S(=O)(=O)NC(=O)NC(C)C	n	u	n	n	50.1µM	n
